Among the data in PubChem BioAssay AID2501 (Southern Research Specialized Biocontainment Screening …, 2010) are IC50 values, retold here.

Broadly, the IC50 is the concentration that inhibits the measured activity by half.

Each structure is given as a SMILES string. About 1,200 (55%) of roughly 2,200 compounds were called active. Cut-off not given; nearly all actives show IC50 up to about 92 µM. The set was probably picked from earlier hits. The list shows a part of the results.

This experiment can be described thus: counter assay for TAg ATPase ADP read-out – biochemical, ADP-Hunter, fluorescence, counter-screen (AID 2501).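 Further: purified T antigen ATPase.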 To be noted: series mostly up to 100 µM. (In general: A counterscreen serves to expose hits that act by an unwanted route or on another target.)
For the molecule `CN1CCN(CC(=O)Nc2c(C#N)cnn2-c2ccccc2)CC1`, the IC50 result was “inactive”.
For `Nc1ccc(OC(=O)Nc2ccc(O)cc2)cc1` the value was 3.47 µM (active); for `COc1cc2c(cc1NC(=S)Nc1ccccc1C)oc1ccccc12`, 23.6 µM (active).
For `Cc1c(C)n(Cc2ccccc2)c2ncnc(NN)c12` the value was “inactive”; for `CCC[n+]1c2ccccc2cc2ccccc21`, “inactive”; for `Nc1ccc2nc(CCCCCCCCc3nc4ccc(N)cc4[nH]3)[nH]c2c1`, 6.38 µM (active).
For `N=c1c2c(ncn1CCCO)Oc1ccc3ccccc3c1C2c1ccccc1` (configuration not stated) the value was “inactive”; for `COc1ccc(NC2CCCN(C(=O)c3c(C)noc3C)C2)cc1` (configuration not stated), 6.38 µM (active); for `Cc1ccc(-n2ncc3c(N4CCN(c5ccc(F)cc5)CC4)ncnc32)c(C)c1`, “inactive”.
Consider `C=C1C(=O)O[C@@H]2[C@H]3O[C@]3(C)CC/C=C(\C)CC[C@@H]12`, for which the IC50 result was “inactive”.
The entry for `COC(=O)CCC(=O)OC1(C)C(=O)C=C2C=C3CCCN3C=C2C1=O` (configuration not stated) is “inactive”; for `COCC(C)NC(=O)c1cccc([N+](=O)[O-])c1` (configuration not stated) it is “inactive”; for `N#C/C(=C/c1ccc(O)c(O)c1)c1nc2ccccc2[nH]1` it is 5.71 µM (active).
The entry for `Cc1cccc(C)c1NCC(=O)N1CCN(Cc2ccccc2)CC1` is “inactive”; for `COc1cc(C(=O)Nc2ccc(O)cc2)ccc1OC(C)=O` it is 3.55 µM (active).
For `CCN(CC)S(=O)(=O)c1ccc(OC)c(NC(=S)Nc2cccc(C)c2)c1` the value was “inactive”.
For the molecule `COc1cc(/C=C2/C(=O)NN(c3ccc(Cl)c(Cl)c3)C2=O)cc([N+](=O)[O-])c1O`, the IC50 is 14.6 µM (active).
For `CCCCC1(C)OC(=O)C(=Cc2ccc(-c3ccc(Cl)c(C(=O)O)c3)o2)C(=O)O1` (configuration not stated) the value was “inactive”; for `Cn1c2ccccc2c2nnc(SCC(=O)Nc3cccc(C(=O)O)c3)nc21`, “inactive”; for `NS(=O)(=O)c1ccc(N=Nc2c[nH]c(=O)c(O)c2)cc1`, 7.75 µM (active).
The figure for `O=C(c1ccc2ccccc2c1)N1CCN(c2ccc(O)cc2)CC1` is 4.79 µM (active).
For `Oc1ccc(/C=N/NC(=S)NCCN2CCOCC2)c(O)c1` the value was 4.25 µM (active).
Take `C=CCn1c(SCC(C)=O)nc2scc(-c3ccco3)c2c1=O`: the IC50 entry is “inactive”.
The entry for `COc1ccc(NC(=O)CSc2nc(NS(=O)(=O)c3ccc(C)cc3)cc(=O)[nH]2)cc1` is “inactive”.
The entry for `Cc1cc([N+](=O)[O-])nn1CC(=O)NCc1ccccc1` is “inactive”; for `CCN(CC)c1ccc(NC(=O)C2CC(=O)N(Cc3ccccc3)C2)cc1` (configuration not stated) it is 5.88 µM (active).
For `O=C1ON=C(c2ccccc2)/C1=C/c1ccc(OS(=O)(=O)c2ccccc2)cc1` the value was “inactive”; for `Oc1ccc(/C=N/NC(=S)NCC2CCCO2)cc1` (configuration not stated), 2.58 µM (active); for `O=C(CCC(=O)N1CCN(c2ccc(O)cc2)CC1)c1cccs1`, 2.87 µM (active).
For `C=CCn1c(SCC(=O)c2ccc(O)c(O)c2)nnc1-c1cccnc1`, the IC50 is 8.61 µM (active).
For `COc1cc(SC)ccc1C(=O)N1CCN(c2ccc(O)cc2)CC1` the value was 5.86 µM (active).
The figure for `COC(=O)C1=C(O)/C(=C\c2ccc(O)c(OC)c2)N=C1C` is 3.81 µM (active).
The figure for `Nc1c(C=C2C=CC(=O)C=C2)c(=O)nc2sc(CC(=O)N3CCCCC3)nn12` is 12.5 µM (active).
Take `COc1cc(/C=C2/C(=O)NN(c3ccc(Cl)cc3)C2=O)ccc1OC(=O)c1ccco1`: the IC50 was 80 µM (active).
The figure for `CC(=O)Oc1ccc(C(=O)OCC(=O)c2c(N)n(C)c(=O)n(C)c2=O)cc1OC(C)=O` is 5.13 µM (active); for `COc1ccc(CCNc2ccc(C(CC(N)=O)NC(=O)Cc3ccc(Br)cc3)cc2[N+](=O)[O-])cc1` (configuration not stated) it is “inactive”; for `O=C(N/N=C/c1ccc(O)c(O)c1)c1cccc(S(=O)(=O)N2CCCCC2)c1` it is 10.5 µM (active).
The entry for `COc1ccccc1NC(=O)COc1ccc(/C=N/n2cnnc2)cc1OC` is “inactive”; for `CSc1nc(Cl)cc(Nc2ccc(O)cc2)n1` it is 11.3 µM (active); for `CCNC(=S)Nc1cc(OCC)c(N2CCOCC2)cc1OCC` it is 4.1 µM (active).
For `NS(=O)(=O)c1ccc(NC(=O)COC(=O)c2ccc(Cl)nc2)cc1` the value was “inactive”.
For `c1coc(-c2nnc3sc(Cc4cccs4)nn23)c1`, the IC50 entry is “inactive”.
As for `CN=c1scc(C)n1/N=C/c1ccc(O)cc1O`, the half-inhibitory concentration (IC50) was 3.58 µM (active).
For `COc1ccc(-c2nnc(SC(C)C(=O)Nc3c(C)n(C)n(-c4ccccc4)c3=O)o2)cc1` (configuration not stated) the value was “inactive”; for `O=C(O)CC1(Cc2nc(-c3cccs3)no2)CCCC1`, “inactive”; for `c1cncc(CNc2ccc3c(c2)OCO3)c1`, 7.3 µM (active).
As to `COc1ccccc1NC(=O)c1c(NC(=O)CCC(=O)O)sc2c1CCCCC2`, the IC50 entry was “inactive”.
The entry for `Cc1ccc(NC(=O)CSc2nc3ccccc3c(=O)n2CCCC(=O)NCCCN2CCOCC2)cc1C` is “inactive”.
The figure for `COc1cc(/C=C2\SC(=Nc3ccc(Cl)c(C(=O)O)c3)NC2=O)c(Br)c(Br)c1O` is 3.98 µM (active); for `CCS(=O)(=O)C1=NN2C(=N)/C(=C\c3ccc(OC(=O)c4ccco4)c(OC)c3)C(=O)N=C2S1` it is 54.2 µM (active); for `O=C(O)c1ccccc1NS(=O)(=O)c1ccc(NNC(=S)Nc2ccc(OC(F)F)cc2)c([N+](=O)[O-])c1` it is 23 µM (active).
The figure for `C=CCOc1cccc(CNc2ccc3[nH]c(=O)[nH]c3c2)c1` is 4.29 µM (active); for `CC(C)C1N=C2c3ccccc3N=C(SCC(=O)c3ccc(O)c(O)c3)N2C1=O` (configuration not stated) it is 4.05 µM (active).
As for `COc1ccccc1N1C(=O)C=C(Sc2nc(C)cc(C)n2)C1=O`, the IC50 entry is “inactive”.
The figure for `O=C1NC(=Nc2ccc(O)cc2)S/C1=C\C=C\c1ccco1` is 3.48 µM (active); for `CC1=NN(c2cccc(C(=O)O)c2)C(=O)/C1=C\C=C\c1ccco1` it is “inactive”; for `COc1ccc(-c2cc(=O)oc3c(O)c(O)ccc23)cc1` it is 8.96 µM (active).
The entry for `O=C(Nc1cccc(NC(=O)c2ccco2)c1)c1ccc([N+](=O)[O-])cc1` is “inactive”; for `Nc1c(C(=O)NC2CC2)sc2nc3c(c(-c4ccco4)c12)CC/C3=C/c1ccco1` it is “inactive”.
Consider `CCCCn1nnnc1SCC(=O)Nc1ccc(N(C)C)cc1`, for which the IC50 is 3.37 µM (active).
For `CN(C)c1ccc(N2C(=O)CC(Nc3ccc(N4CCOCC4)cc3)C2=O)cc1` (configuration not stated) the value was 4 µM (active); for `CCN(CC)c1ccc(/C=N/O)cc1`, 4.69 µM (active).
